An excerpt weighted towards active compounds, which were near 6% of everything screened.
D1 ag: Allosteric Agonists of the Human D1 Dopamine Receptor: qHTS | D(1A) dopamine receptor (Homo sapiens), P21728 | HEK293 T-REx D1 cells, calcium flux, agonist mode | activation, % at 2 µM | hit rate 1% among 360,000; in the data active = activation above about 30%; also: 0% is about no effect
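Agonism was scored from calcium flux recorded over 180 s (1 read/s) after pintool compound addition, following a 10-cycle baseline. Cells were inducible force-coupled HEK293 TREx D1, plated overnight at 30 C and loaded with no-wash calcium dye.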
DRD3 agonist: qHTS of D3 Dopamine Receptor Agonist: qHTS | max activation, % | hit rate 0.58% among 410,000 | D3R DiscoveRx beta-arrestin cells, luminescence, 90 min | D(3) dopamine receptor (Homo sapiens), P35462 | AID 652048, 2013; in the data active = max activation above about 30%; also: 0% is about no effect
Target sequence (P35462 whole entry, looked up): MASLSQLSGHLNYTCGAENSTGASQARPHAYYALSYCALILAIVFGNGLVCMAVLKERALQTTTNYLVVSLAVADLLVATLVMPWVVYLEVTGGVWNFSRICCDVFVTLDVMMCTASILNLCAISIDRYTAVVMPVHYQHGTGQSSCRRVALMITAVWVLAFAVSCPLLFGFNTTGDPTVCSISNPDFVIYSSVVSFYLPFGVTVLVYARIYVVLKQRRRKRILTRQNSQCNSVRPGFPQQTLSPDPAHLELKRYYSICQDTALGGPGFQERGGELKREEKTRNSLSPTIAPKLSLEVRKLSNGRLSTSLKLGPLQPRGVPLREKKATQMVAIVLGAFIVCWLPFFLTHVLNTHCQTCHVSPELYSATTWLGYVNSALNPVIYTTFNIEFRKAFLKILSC
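Agonist-mode cell screen: cells plated at 1500/well and incubated overnight at 37 °C, then exposed to library compounds for 90 min at 37 °C. Detection reagent was added for 30–60 min at room temperature, and luminescence was read.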
D1 antag: Antagonist of Human D 1 Dopamine Receptor: qHTS; D(1A) dopamine receptor (Homo sapiens), P21728; HEK293 TREx D1 cells, calcium flux, dopamine EC80; hits give low values; activity change, negative = inhibition, % at 10 µM; hit rate 3.2% among 360,000; in the data active = activity change below about -30%; also: % is scaled to controls: 0 for no effect and ±100 for the full control effect
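Tetracycline-induced HEK293 T-REx cells with force-coupled D1 receptor were loaded with a no-wash calcium dye. Compound was added after a 10 s baseline and read kinetically for 180 s; EC80 dopamine was then added and calcium flux followed another 180 s.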
D1 potentiator: Potentiators of Human D1 Dopamine Receptor: qHTS | D(1A) dopamine receptor (Homo sapiens), P21728 | HEK293 TREx D1 cells, calcium flux, dopamine EC20 potentiation | potentiation, % at 10 µM | hit rate 0.036% among 360,000; in the data active = potentiation above about 30%; also: 0% is about no effect
DRD3 antagonist: qHTS of D3 Dopamine Receptor Antagonist: qHTS; D3R cells, DiscoveRx beta-arrestin luminescence, antagonist mode; hits give low values; max response, negative = inhibition, %; hit rate 2.5% among 360,000; AID 652054, 2013; in the data active = max response below about -50%; inconclusive = no clear call, values can overlap the other calls; also: % is scaled to controls: 0 for no effect and ±100 for the full control effect
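Cells plated overnight at 1500 cells/well, then exposed to library compounds with dopamine controls for 90 minutes at 37 degrees C. DiscoveRx reagent added for 30–60 minutes at room temperature; luminescence read, quantitative HTS format.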
* = called active by the depositor; ? = inconclusive; . = not tested or not shown.

SMILES	D1 ag	DRD3 agonist	D1 antag	D1 potentiator	DRD3 antagonist
Cc1ccccc1NCc1ccc([N+](=O)[O-])s1	-2.7	-1.4	-31.9*	-8.7	-24.9
Cc1ccc(NC(=S)Nc2ccc(Br)cc2)cc1	14.1	-0.5	-33.4*	-15.0	15.1
CCNC(=O)c1c(NC(=O)c2nc(S(=O)(=O)CC)ncc2Cl)sc2c1CCCC2	13.3	-28.2	-54.5*	-3.4	.
COc1ccc(NC(=O)C(CC(C)C)NC(=O)C2CCCCC2)cc1 (configuration not stated)	1.7	0.4	4.2	-0.3	.
O=C(CCC(=O)OCc1ccc(C(=O)Oc2ccc(Cl)cc2)cc1)Nc1ccccc1	3.1	0.0	-12.4	-4.3	9.5
O=C(COC(=O)c1n[nH]c2ccccc12)Nc1cccc(S(=O)(=O)N2CCOCC2)c1	4.2	4.9	-30.5*	-8.9	9.4
O=C(N/N=C/c1ccc(O)cc1)c1cc[n+](Cc2ccccc2)cc1	0.1	-3.1	8.9	0.1	?
COc1ccccc1NC(=S)NNC(=O)c1cc(C)n(C)n1	0.6	-4.4	-3.5	1.1	-50.4*
COc1ccc(NC(=O)C(=O)N/N=C(\C)CC(=O)Nc2ccccn2)c(OC)c1	2.4	-2.9	0.6	2.5	14.3
N#Cc1c(NC(=O)CCN2C(=O)c3ccccc3C2=O)oc(-c2ccccc2)c1-c1ccccc1	2.2	-6.0	10.6	-0.5	-85.3*
CCCCC1=CC2=CC(=O)C(C)(OC(=O)CC)C(=O)C2=CN1c1cccc(C#N)c1 (configuration not stated)	.	32.4*	.	.	-13.2
CC1Cc2ccccc2N1C(=O)CN1C(=O)NC(C)(c2ccc3c(c2)OCCO3)C1=O (configuration not stated)	37.7*	8.6	12.1	4.8	23.9
Cc1cc(C)cc(NC(=O)CSc2nc(=O)[nH]c3c2CCC3)c1	2.1	8.3	.	-1.6	.
CC(C)C1=CC2=CC[C@@H]3[C@](C)(CCC[C@@]3(C)C(=O)O)[C@H]2CC1	.	-10.4	.	.	.
O=C(NCC(c1cccnc1)N1CCc2ccccc2C1)c1ccc(F)c(F)c1 (configuration not stated)	0.8	-5.5	-4.0	1.6	.
O=C(N/N=C\c1ccc(Cl)s1)c1ccc(Cn2cccn2)o1	-1.8	-2.7	-6.5	1.1	0.0
CCCCOc1ccc(CNC(=O)c2cc3n(n2)CCCN(Cc2ccc(C)cc2)C3=O)cc1	11.1	7.3	5.7	-0.7	.
O=C(NC1CCCCC1)N1CCC(n2c(=O)[nH]c3ccccc32)CC1	-0.3	-7.1	-4.8	.	0.0
COc1ccccc1-c1noc(CCC(=O)N2CCN(c3cc(C)ccc3C)CC2)n1	.	48.7*	.	.	63.8
CC(=O)Nc1ccc(NC(=O)CSc2ccc(-c3sc(C)nc3C)nn2)cc1	0.1	4.9	-5.2	0.5	12.2
Cc1ccccc1NS(=O)(=O)c1ccc(C2CNC(=O)C2)cc1 (configuration not stated)	4.9	-4.4	2.6	0.6	-103.9*
Cc1ccsc1C(=O)C1CCCN(Cc2cc(F)ccc2-n2cccn2)C1 (configuration not stated)	1.2	-18.4	-18.3	-4.0	-61.7*
CCSc1ncc(Cl)c(C(=O)Nc2ccc(S(=O)(=O)N3CCCCC3CC)cc2)n1 (configuration not stated)	1.8	-17.4	-9.7	2.8	.
Clc1cc(Br)ccc1OCCCNCc1ccccc1	55.3*	-10.7	6.1	-6.2	-88.1*
Cc1cc(C)c2c(CC(=O)Nc3nnc(C(C)C)s3)coc2c1	1.6	10.9	1.9	3.1	.
SMILES	D1 ag	DRD3 agonist	D1 antag	D1 potentiator	DRD3 antagonist
CCOc1ccc(C(=O)NCC(=O)NCC2CCCCC2)cc1OCC	1.3	-21.3	-34.5*	1.7	-2.6
COc1ccc(-c2nnc(SCc3ccccc3F)o2)cc1	2.9	5.5	1.0	-0.3	-11.3
CN(C)c1ccc(CNCCC(Cc2ccccc2)c2ccco2)cc1 (configuration not stated)	47.5*	-12.5	11.3	-7.0	6.9
Fc1ccc(NC(=S)NCCc2ccc(Cl)cc2)cc1	16.6	-3.6	-10.1	-13.5	-14.1
Cc1nonc1OCCN1CCN(c2ccccc2[N+](=O)[O-])CC1	4.1	-9.0	-19.3	-2.5	-58.2*
O=C(NC1CCN(Cc2ccccc2)C1)c1cc(S(=O)(=O)N2CCOCC2)ccc1Cl (configuration not stated)	1.9	-4.1	-30.1*	-12.5	-20.2
O=C(Nc1ncc([N+](=O)[O-])s1)c1cccc([N+](=O)[O-])c1	31.7*	1.2	-25.0	-15.9	7.1
CC1=C(C#N)C(c2ccccc2)C2=C(N1)c1ccccc1C2=O (configuration not stated)	-0.1	-9.8	-4.9	-7.2	-17.9
COc1cc(Br)c(CN2C(=O)NC3(CCCCCC3)C2=O)cc1OC	16.1	-19.9	5.7	-5.7	-13.6
CCN(CC)CCNC(=O)c1ccc2c(=O)n3nc(Nc4ccccc4)sc3nc2c1	2.2	-17.3	-7.4	-0.1	.
O=S(=O)(c1ccc(F)c(F)c1F)N1CCN(C(=S)NC2CC3CCC2C3)CC1 (configuration not stated)	3.5	-10.4	-30.5*	-8.9	6.6
O=C(N/N=C/c1ccc(O)cc1O)c1ccc(NC(=O)C2CCCCC2)cc1	2.8	-1.4	9.4	-8.9	4.7
CCCn1c(=N)n(CC(=O)c2cccs2)c2ccccc21	-1.4	-5.8	11.9	-5.3	-3.8
CC1CCCN(S(=O)(=O)c2ccc(NC(=O)CN3CCN(C)CC3)cc2)C1 (configuration not stated)	4.6	-2.8	-1.7	4.8	5.1
CC(=O)c1cccc(NC(=O)/C(=C/c2ccco2)NC(=O)c2ccco2)c1	1.4	6.9	11.3	38.0*	-4.3
Cc1cc(O)c(C(c2ccccc2)N2CCN(c3ccccc3)CC2)c(=O)n1Cc1ccco1 (configuration not stated)	-1.7	-13.9	-16.4	-2.8	.
CCOC(=O)CCCCN(Cc1ccccc1F)S(=O)(=O)c1ccc(F)c(C(=O)Nc2cc(Cl)cc(Cl)c2)c1	32.0*	-2.4	23.9	4.1	.
COc1ccc(NC(=O)c2nc(S(=O)(=O)Cc3ccc(C)cc3)ncc2Cl)cc1	1.0	-25.2	-37.9*	-3.4	.
COc1ccc(NC(=O)CN2C(=O)CC(c3ccc(C)c(C)c3)=Nc3ccccc32)cc1OC	3.2	5.4	-6.7	-2.1	.
Cc1ccc(C(C)C)c(OCCN(C)C)c1	5.8	-7.2	4.0	-5.9	-75.3*
Cc1ccn2c(CN3CCOCC3)c(-c3ccccc3)nc2c1	1.9	0.2	-32.4*	-4.5	9.9

Source: PubChem BioAssay (National Center for Advancing Translational Sciences (NCATS))
